The record followed here is PMC7862700, “An all-to-all approach to the identification of sequence-specific readers for epigenetic DNA modifications on cytosine”.

Holding throughout (assay): DAPPL (digital affinity profiling via proximity ligation, sequencing); 10 mM Tris-HCl pH 7.5, 50 mM NaCl, 1 mM DTT, 4% glycerol, room temperature, 30 min; GST-TFs on glutathione beads, 16-mer random dsDNA library, 0.1% formaldehyde crosslink after washing; high values mean tight binding
Details in all cases: protein: recombinant; tags: N-terminal GST; dsDNA, one strand shown

The target in one test is T1, FLI1 (Homo sapiens, UniProt Q01543 1-452).
T1 sequence: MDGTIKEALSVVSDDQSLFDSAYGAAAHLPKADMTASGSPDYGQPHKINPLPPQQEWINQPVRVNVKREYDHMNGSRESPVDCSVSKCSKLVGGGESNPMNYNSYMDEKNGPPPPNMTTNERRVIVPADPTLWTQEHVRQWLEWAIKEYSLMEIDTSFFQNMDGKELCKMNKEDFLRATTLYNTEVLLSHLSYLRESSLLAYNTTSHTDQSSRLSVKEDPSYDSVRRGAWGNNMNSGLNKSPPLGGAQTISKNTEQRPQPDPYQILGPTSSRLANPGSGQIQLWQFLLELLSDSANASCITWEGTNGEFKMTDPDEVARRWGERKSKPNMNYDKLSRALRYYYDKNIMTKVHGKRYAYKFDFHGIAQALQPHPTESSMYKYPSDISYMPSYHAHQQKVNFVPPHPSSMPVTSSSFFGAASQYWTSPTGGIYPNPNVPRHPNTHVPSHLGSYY
In a few lines: (§1)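 Each value of binding signal is a hexamer's read frequency for a factor divided by the same hexamer's frequency in the tag-only sample. Barcoded, bead-captured GST fusions of human transcription factors made in yeast were pooled with that sample and incubated with 200 nmole of a random double-stranded 16-mer DNA library in Tris/NaCl/DTT/glycerol buffer at room temperature for 30 min. Washing, 0.1% formaldehyde crosslinking, proximity ligation, PCR and Illumina NextSeq500 sequencing followed.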

In the next test the target is T2, ELK1 (Homo sapiens, UniProt P19419 1-428).
T2 sequence: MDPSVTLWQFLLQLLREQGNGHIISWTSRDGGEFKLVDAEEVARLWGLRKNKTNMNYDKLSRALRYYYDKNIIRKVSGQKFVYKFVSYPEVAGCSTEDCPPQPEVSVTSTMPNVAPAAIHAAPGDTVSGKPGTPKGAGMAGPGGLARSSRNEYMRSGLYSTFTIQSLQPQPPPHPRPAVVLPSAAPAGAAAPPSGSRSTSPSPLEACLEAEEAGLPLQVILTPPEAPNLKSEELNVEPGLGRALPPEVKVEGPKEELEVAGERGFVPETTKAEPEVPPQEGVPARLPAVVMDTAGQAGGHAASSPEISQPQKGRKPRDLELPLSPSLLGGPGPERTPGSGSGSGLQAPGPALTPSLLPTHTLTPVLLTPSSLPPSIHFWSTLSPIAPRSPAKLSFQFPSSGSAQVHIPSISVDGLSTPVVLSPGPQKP
A digest of the protocol: as §1

For a further test, the target named is T3, ERG (Homo sapiens, UniProt P11308 1-479).
T3 sequence: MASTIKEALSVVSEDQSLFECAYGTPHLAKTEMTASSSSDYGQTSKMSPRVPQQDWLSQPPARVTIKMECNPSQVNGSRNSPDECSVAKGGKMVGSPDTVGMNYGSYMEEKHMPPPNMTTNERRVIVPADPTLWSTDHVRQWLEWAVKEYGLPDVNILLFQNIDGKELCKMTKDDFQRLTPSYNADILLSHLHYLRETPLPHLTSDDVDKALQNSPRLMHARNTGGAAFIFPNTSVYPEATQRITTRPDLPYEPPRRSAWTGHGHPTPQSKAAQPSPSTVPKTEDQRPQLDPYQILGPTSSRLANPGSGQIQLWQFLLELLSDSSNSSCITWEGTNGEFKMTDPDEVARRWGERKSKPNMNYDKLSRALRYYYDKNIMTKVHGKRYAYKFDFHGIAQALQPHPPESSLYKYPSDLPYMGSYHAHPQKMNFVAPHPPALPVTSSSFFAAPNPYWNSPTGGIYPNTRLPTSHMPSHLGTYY
In a few lines: as §1

The target of the next test is ELF1 (Homo sapiens, UniProt P32519 1-619). A digest of the protocol:
as §1

For the next test, the target named is T4, EHF (Homo sapiens, UniProt Q9NZC4 1-300).
T4 sequence: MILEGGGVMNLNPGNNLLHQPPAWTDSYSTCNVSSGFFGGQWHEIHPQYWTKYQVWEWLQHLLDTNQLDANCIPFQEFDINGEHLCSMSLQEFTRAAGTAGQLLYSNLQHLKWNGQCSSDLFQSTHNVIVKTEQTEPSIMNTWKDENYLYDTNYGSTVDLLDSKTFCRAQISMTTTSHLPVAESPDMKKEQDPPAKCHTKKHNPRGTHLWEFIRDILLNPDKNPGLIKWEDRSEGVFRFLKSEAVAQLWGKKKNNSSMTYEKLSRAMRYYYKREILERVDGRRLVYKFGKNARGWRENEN
In a few lines:
as §1

For the next test, the target named is T5, ELK3 (Homo sapiens, UniProt P41970 1-407).
T5 sequence: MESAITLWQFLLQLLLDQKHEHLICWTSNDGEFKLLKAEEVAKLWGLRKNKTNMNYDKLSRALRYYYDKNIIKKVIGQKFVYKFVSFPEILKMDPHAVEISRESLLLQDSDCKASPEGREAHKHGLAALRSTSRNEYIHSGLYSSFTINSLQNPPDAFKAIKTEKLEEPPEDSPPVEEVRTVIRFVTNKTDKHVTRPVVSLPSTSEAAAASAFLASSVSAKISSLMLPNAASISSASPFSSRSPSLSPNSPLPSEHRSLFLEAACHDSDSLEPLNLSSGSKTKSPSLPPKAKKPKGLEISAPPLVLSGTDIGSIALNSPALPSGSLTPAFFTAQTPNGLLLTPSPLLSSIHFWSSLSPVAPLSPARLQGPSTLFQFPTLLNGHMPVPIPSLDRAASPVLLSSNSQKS
A digest of the protocol: as §1

In the next test the target is ETV1 (Homo sapiens, UniProt P50549 1-477). A digest of the protocol:
as §1

In a further test the target is T6, ERF (Homo sapiens, UniProt P50548 1-548).
T6 sequence: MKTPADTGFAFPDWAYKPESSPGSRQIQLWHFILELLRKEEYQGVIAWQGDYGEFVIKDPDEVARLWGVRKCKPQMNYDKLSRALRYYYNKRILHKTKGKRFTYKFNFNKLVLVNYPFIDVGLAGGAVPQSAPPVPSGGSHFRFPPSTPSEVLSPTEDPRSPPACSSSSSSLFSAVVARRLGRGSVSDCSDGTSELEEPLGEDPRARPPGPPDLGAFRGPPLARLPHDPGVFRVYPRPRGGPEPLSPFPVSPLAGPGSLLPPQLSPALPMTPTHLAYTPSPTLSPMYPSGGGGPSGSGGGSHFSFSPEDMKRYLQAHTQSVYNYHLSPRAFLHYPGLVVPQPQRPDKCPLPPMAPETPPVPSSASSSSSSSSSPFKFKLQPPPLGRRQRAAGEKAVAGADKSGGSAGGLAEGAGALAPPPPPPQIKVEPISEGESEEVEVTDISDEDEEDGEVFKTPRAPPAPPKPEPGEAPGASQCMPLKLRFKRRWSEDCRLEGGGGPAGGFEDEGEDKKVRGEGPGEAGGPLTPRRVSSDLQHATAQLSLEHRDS
A digest of the protocol: as §1

A further test addresses T7, ETV3L (Homo sapiens, UniProt Q6ZN32 1-361).
T7 sequence: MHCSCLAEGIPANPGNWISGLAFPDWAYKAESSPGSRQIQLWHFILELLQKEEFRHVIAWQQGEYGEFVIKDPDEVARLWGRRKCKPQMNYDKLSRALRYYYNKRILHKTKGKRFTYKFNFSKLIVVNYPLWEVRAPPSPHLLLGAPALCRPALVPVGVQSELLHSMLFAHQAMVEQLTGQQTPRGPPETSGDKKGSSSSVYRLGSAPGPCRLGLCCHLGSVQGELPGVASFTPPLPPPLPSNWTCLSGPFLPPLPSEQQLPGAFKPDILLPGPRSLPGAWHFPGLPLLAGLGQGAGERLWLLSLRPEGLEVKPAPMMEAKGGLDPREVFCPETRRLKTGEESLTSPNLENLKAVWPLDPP
In a few lines:
as §1

The next test has as its target T8, ETS2 (Homo sapiens, UniProt P15036 1-469).
T8 sequence: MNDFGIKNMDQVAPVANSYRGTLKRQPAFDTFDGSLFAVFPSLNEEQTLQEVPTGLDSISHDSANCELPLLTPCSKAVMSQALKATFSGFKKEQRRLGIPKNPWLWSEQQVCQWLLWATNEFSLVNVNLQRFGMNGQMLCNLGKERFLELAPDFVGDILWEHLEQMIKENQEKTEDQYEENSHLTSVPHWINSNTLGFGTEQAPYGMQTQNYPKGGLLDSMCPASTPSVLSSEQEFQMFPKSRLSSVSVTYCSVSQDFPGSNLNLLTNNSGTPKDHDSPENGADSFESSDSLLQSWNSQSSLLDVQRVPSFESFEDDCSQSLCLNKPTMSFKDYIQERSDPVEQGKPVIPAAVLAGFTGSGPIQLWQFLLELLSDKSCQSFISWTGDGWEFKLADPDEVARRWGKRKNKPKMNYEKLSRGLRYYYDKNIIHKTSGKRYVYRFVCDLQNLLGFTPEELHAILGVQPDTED
In a few lines: as §1

For a further test, the target named is T9, ETV3 (Homo sapiens, UniProt P41162-2 1-143).
T9 sequence: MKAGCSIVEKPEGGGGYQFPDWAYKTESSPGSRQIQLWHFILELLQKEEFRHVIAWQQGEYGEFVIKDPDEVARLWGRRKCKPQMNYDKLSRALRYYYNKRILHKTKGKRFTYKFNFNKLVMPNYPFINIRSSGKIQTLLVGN
A digest of the protocol: as §1

A further test has as its target T10, ETV7 (Homo sapiens, UniProt Q9Y603 1-341).
T10 sequence: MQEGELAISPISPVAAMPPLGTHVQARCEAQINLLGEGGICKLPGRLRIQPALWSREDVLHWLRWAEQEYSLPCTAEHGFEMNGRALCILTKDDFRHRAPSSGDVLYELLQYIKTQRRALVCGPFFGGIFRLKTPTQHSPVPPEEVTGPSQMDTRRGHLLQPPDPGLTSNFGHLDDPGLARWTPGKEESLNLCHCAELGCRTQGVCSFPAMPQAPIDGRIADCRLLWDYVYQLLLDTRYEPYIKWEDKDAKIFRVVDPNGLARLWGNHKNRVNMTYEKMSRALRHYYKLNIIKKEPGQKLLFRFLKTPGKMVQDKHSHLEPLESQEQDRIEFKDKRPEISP
In a few lines: as §1

ELF1, sequence (P32519 whole entry): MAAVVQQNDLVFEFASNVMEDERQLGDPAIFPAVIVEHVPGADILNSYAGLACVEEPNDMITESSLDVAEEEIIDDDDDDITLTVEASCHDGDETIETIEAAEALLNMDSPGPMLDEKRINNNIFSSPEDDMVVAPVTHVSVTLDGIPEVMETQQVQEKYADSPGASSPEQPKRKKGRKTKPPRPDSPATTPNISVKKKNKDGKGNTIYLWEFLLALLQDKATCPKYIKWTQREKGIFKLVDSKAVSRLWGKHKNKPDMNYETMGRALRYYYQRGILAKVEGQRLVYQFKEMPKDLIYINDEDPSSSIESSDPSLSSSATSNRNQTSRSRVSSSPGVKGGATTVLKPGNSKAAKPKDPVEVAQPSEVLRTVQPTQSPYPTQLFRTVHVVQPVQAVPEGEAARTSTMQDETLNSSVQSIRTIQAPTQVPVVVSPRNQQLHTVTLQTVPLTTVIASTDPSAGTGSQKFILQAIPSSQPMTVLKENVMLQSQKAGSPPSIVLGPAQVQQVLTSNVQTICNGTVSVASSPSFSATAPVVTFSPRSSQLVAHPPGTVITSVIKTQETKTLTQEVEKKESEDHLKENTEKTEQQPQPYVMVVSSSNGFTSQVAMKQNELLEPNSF
ETV1, sequence (P50549 whole entry): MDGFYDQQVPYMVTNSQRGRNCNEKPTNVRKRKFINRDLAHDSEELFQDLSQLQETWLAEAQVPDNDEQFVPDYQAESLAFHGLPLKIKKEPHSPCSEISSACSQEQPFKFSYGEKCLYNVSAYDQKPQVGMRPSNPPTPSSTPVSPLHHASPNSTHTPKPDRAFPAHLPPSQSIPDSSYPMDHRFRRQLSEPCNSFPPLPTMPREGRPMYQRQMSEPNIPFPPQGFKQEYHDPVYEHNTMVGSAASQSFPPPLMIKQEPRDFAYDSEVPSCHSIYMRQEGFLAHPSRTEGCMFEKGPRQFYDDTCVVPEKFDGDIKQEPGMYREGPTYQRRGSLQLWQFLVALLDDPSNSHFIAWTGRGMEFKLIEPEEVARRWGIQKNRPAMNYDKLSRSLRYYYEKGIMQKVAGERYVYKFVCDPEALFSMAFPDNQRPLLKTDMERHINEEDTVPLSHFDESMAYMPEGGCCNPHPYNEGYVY

Turning to CGCACA, the binding signal in the test with FLI1 was 1.01 fold enrichment (6-mer frequency, TF over GST control); with ELK1, 1.08 fold enrichment (6-mer frequency, TF over GST control); with ERG, 1.02 fold enrichment (6-mer frequency, TF over GST control); with ELF1, 1.05 fold enrichment (6-mer frequency, TF over GST control); in the test with EHF it was 1.03 fold enrichment (6-mer frequency, TF over GST control); in the test with ELK3, 1.02 fold enrichment (6-mer frequency, TF over GST control). The binding signal in the test with ETV1 is 1.01 fold enrichment (6-mer frequency, TF over GST control); with ERF, 1.07 fold enrichment (6-mer frequency, TF over GST control); in the test with ETV3L it was 1.04 fold enrichment (6-mer frequency, TF over GST control); with ETS2, 1.04 fold enrichment (6-mer frequency, TF over GST control); in the test with ETV3, 1.03 fold enrichment (6-mer frequency, TF over GST control).

Regarding GTCCAA, the binding signal with FLI1 is 1.03 fold enrichment (6-mer frequency, TF over GST control); with ELF1 it was 1.03 fold enrichment (6-mer frequency, TF over GST control); with ETV7 it was 1.01 fold enrichment (6-mer frequency, TF over GST control); with ETV3, 1.04 fold enrichment (6-mer frequency, TF over GST control).
